The structures appear in SMILES notation. “And” between values parts separate entries of the source, which are not always exact repeats. Equal entries are not always repeated. Results filed as inconclusive are left out. Some compounds were tested as several samples or in several runs, with calls that do not always agree. The source made the active and inactive calls. Rule for the calls: active = hit-call score of the fitted dose curve at least 0.9, where 1 is the maximum; inconclusive = response in the unintended direction; inactive = score below 0.9.

Our source for the outcome and AC50 values is PubChem BioAssay (EPA / NIEHS).

This assay in a line: Tanguay_ZF_120hpf_SOMI_legacy: (Legacy) Oregon State University Tanguay Lab 120 Hour Post-fertilization zebrafish Assay for Somite Malformation (AID 2283647). The method in brief: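 5D WT zebrafish; chorion removed 4 hpf; 1 embryo/well from 6 hpf; static exposure to 120 hpf, 28C, 0.64% DMSO final. Endpoint: somite malformation, binary, brightfield. Mortality excluded.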
As to `CCN(CC)C(=O)c1cccc(C)c1`, the call was inactive.

As to `N#CSCSc1nc2ccccc2s1`, the result was inactive.

Consider `COc1c(Cl)ccc(Cl)c1C(=O)O`, for which the result was inactive.

As to `O=C(c1ccccc1)C1CCCCC1`, the compound was called inactive.

On to `CCNc1nc(N)nc(Cl)n1`, for which the result was inactive.

As for `CC(C)(c1ccc(O)cc1)c1ccc(O)cc1`, the AC50 is 44.3 µM (active) and 36.4 µM (active); the call was inactive.

Turning to `CCCN(CCC)c1c([N+](=O)[O-])cc(C(F)(F)F)c(N)c1[N+](=O)[O-]`, the outcome was inactive.

As for `CCCCOC(=O)C(C)Oc1ccc(Oc2ccc(C(F)(F)F)cn2)cc1` (configuration not stated), the compound was called inactive.

As to `Cc1nn(C)c(Oc2ccccc2)c1C=NOCc1ccc(C(=O)OC(C)(C)C)cc1`, the call was inactive.

As to `C#CCOC(=O)[C@@H](C)Oc1ccc(Oc2ncc(Cl)cc2F)cc1`, the outcome was inactive.

Regarding `CC1(C)C(C=C(Cl)Cl)C1C(=O)OCc1cccc(Oc2ccccc2)c1` (configuration not stated), the call was inactive.

Regarding `CCCCCOC(=O)COc1cc(N2C(=O)C3=C(CCCC3)C2=O)c(F)cc1Cl`, the outcome was inactive.

Consider `CCC(C)OC(=O)N1CCCCC1CCO` (configuration not stated), for which the outcome was inactive.

As for `O=C(O)c1ccccc1`, the call was inactive.

As to `O=C(c1ccc(O)cc1O)c1ccc(O)cc1O`, the call was inactive.

As for `CC(C)CCCCCCc1ccc(O)cc1`, the outcome was inactive.

Regarding `C[C@]12C[C@H](O)[C@H]3[C@@H](CCC4=CC(=O)CC[C@@]43C)[C@@H]1CC[C@@H]2C(=O)CO`, the call was inactive.

Take `S=C([S-])NCCNC(=S)[S-].[Mn+2]`: the compound was called inactive.

Take `S=C(S)NCCNC(=S)S.[Mn+2].[S-]C([S-])=NCCN=C([S-])[S-].[Zn+2]`: the compound was called inactive.

Regarding `COCCO`, the result was inactive.

For `O=C(O)C1(C(=O)Nc2ccc(Cl)cc2Cl)CC1`, the compound was called inactive.
